Laboratory results as given in PubChem BioAssay (NCI).
About 79,000 compounds went through this panel and 15% of them were active in at least one assay; those are over-represented in the sample as a whole. A number with no mark means an inactive call. Activity calls are given as the source filed them. Rule as the data show it: active = growth inhibition above about 70%; inactive = the rest.

Key:
[1] = NCI Yeast Anticancer Drug Screen. Data for the rad50 strain (AID 155);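 also: 0% = growth of vehicle-only cultures of the same strain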; conditions: S. cerevisiae rad50 strain growth inhibition, active compounds read high
Outline: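 Cells are treated with compound, grown, and their growth is then scored against vehicle-only cultures of the same repair-deficient yeast strain.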

[2] = NCI Yeast Anticancer Drug Screen. Data for the mec2-1 strain (AID 157); conditions: S. cerevisiae mec2-1 strain, active compounds read high
Outline: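 Each compound was tested on mec2-1 yeast, a strain altered in DNA damage repair or cell cycle control. Growth inhibition is reported relative to vehicle.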

[3] = NCI Yeast Anticancer Drug Screen. Data for the sgs1 mgt1 strain (AID 161);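 also: 0% = growth of cultures given vehicle only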; conditions: S. cerevisiae sgs1 mgt1 strain, active compounds read high
Outline: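 Mutant yeast exposed to compound; growth scored against vehicle-only wells.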

[4] = NCI Yeast Anticancer Drug Screen. Data for the cln2 rad14 strain (AID 165);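 also: 0% = growth equal to vehicle treated cultures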; conditions: S. cerevisiae cln2 rad14 strain, active compounds read high
Outline: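 Test compounds were added to cln2 rad14 yeast cultures; inhibition of growth was then determined by comparison with vehicle treatment.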

[5] = NCI Yeast Anticancer Drug Screen. Data for the bub3 strain (AID 167); conditions: S. cerevisiae bub3 mutant strain, active compounds read high
Outline: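 Part of a panel of yeast mutants defective in DNA damage repair or cell cycle regulation. Each strain is grown with compound, and inhibition is calculated relative to solvent-treated cultures.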

[6] = NCI Yeast Anticancer Drug Screen. Data for the mlh1 rad18 strain (AID 175); conditions: S. cerevisiae mlh1 rad18 strain growth inhibition, active compounds read high
Outline: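 Inhibition values reflect reduced growth of mutant yeast versus vehicle-treated controls following compound exposure; the mutations affect DNA damage repair.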

[7] = at 5.0 µM (retest, dose inferred, filed as 0.5)
[8] = at 50.0 µM (retest, dose inferred, filed as 5.0)

Row | SMILES | growth inhibition [1, 7] | growth inhibition [1, 8] | growth inhibition ([1]; at 50.0 µM) | growth inhibition [2, 7] | growth inhibition [2, 8] | growth inhibition ([2]; at 50.0 µM) | growth inhibition [3, 7] | growth inhibition [3, 8] | growth inhibition ([3]; at 50.0 µM) | growth inhibition [4, 7] | growth inhibition [4, 8] | growth inhibition ([4]; at 50.0 µM) | growth inhibition [5, 7] | growth inhibition [5, 8] | growth inhibition ([5]; at 50.0 µM) | growth inhibition [6, 7] | growth inhibition [6, 8] | growth inhibition ([6]; at 50.0 µM)
1 | O=C1C=CC(=O)N1c1ccccc1[N+](=O)[O-] | 98% (active) | 99% (active) | 99.5% (active) | 99% (active) | 100% (active) | 99.5% (active) | 98% (active) | 99% (active) | 99.4% (active) | 90% (active) | 99% (active) | 99.6% (active) | 97% (active) | 100% (active) | 99.5% (active) | 98% (active) | 100% (active) | 99.5% (active)
2 | N=C(N)c1ccc(-c2ccc(-c3ccc(C(=N)N)cc3)o2)cc1 | 17% | 88% (active) | 94.8% (active) | -6% | 52% | 89% (active) | 1% | 61% | 90.3% (active) | -2% | 35% | 75.5% (active) | 4% | 62% | 92.8% (active) | -10% | 76% (active) | 92.2% (active)
3 | CN(Cc1ccccc1)CC(O)c1ccc(/C=C/c2ccc(Cl)cc2)cc1 (centres undefined) | 55% | 66% | 86.1% (active) | 38% | 66% | 65.5% | 87% (active) | 92% (active) | 95.9% (active) | 52% | 64% | 87.6% (active) | 68% | 82% (active) | 69.6% | 56% | 73% (active) | 86.2% (active)
4 | COc1cccc2c1C(=O)c1c(O)c3c(c(O)c1C2=O)CC(O)(C(=O)CO)CC3OC1CC(N)C(O)C(C)O1.[Cl][Pt+2][Cl].[NH2-].[NH2-] (centres undefined) | 12% | 85% (active) | 74.5% (active) | 9% | 47% | 49.5% | 11% | 83% (active) | 78% (active) | 8% | 87% (active) | 43.5% | 0% | 56% | 34.5% | 29% | 94% (active) | 88.7% (active)
5 | CCCCCCCCC(N)CCCCCCCC | 99% (active) | 98% (active) | 99% (active) | 100% (active) | 99% (active) | 99% (active) | 99% (active) | 99% (active) | 46% | 96% (active) | 99% (active) | 98.8% (active) | 99% (active) | 98% (active) | 99.2% (active) | 99% (active) | 98% (active) | 99.5% (active)
6 | O=C(N(c1ccc(Cl)cc1)c1ccc(Cl)cc1)C(Cl)(Cl)Cl | 20% | 68% | -13.9% | 23% | 63% | 5.7% | 14% | 69% | 4.95% | 14% | 65% | -7.95% | 33% | 74% (active) | -1.25% | 38% | 74% (active) | 18.1%
7 | N=C(N)SCc1nc(-c2ccc(Cl)cc2)no1 | 18% | 77% (active) | 94.3% (active) | 8% | 57% | 87.5% (active) | 0% | 78% (active) | 90.1% (active) | 0% | 61% | 70% (active) | -4% | 72% (active) | 94% (active) | -10% | 64% | 84.9% (active)
8 | N#CC(C(=O)CCc1nc2ccccc2[nH]1)c1c(Cl)cccc1Cl (centres undefined) | -14% | 19% | -21.2% | 4% | 12% | 8.05% | 7% | 2% | 19.6% | -5% | 3% | -30.1% | -2% | 6% | 6.75% | -1% | 0% | 16.1%
9 | O=C(CBr)N1c2ccccc2Sc2ccc3ccccc3c21 | 93% (active) | 99% (active) | 90.5% (active) | 49% | 99% (active) | 90.7% (active) | 81% (active) | 99% (active) | 91.7% (active) | 62% | 99% (active) | 90% (active) | 74% (active) | 99% (active) | 91% (active) | 88% (active) | 98% (active) | 88.2% (active)
10 | O=C(O)Cc1ccc2c3c(cccc13)CC2 | 44% | 90% (active) | 88.1% (active) | 12% | 94% (active) | 91.8% (active) | 20% | 78% (active) | 91.2% (active) | 23% | 77% (active) | 90.2% (active) | 16% | 86% (active) | 92.2% (active) | 27% | 91% (active) | 92.8% (active)
11 | Oc1ccc2c(c1)OCC1c3ccccc3OC21 (centres undefined) | 24% | 71% (active) | 76.7% (active) | 38% | 78% (active) | 64.3% | 28% | 73% (active) | 66.3% | 23% | 56% | 50.1% | 37% | 89% (active) | 75% (active) | 50% | 88% (active) | 76.7% (active)
12 | CCCCCNc1ccc2c(cc1=O)C(NC(C)=O)CCc1cc(OC)c(OC)c(OC)c1-2 (centres undefined) | 16% | 89% (active) | 13.4% | 10% | 97% (active) | 19.8% | 11% | 98% (active) | 18.2% | 16% | 93% (active) | 71.7% (active) | 21% | 97% (active) | 45.2% | 19% | 95% (active) | 24.9%
13 | CCCCCCCCCCCCSCCCN | -6% | 99% (active) | 99.2% (active) | -3% | 99% (active) | 99.5% (active) | -1% | 99% (active) | 99.2% (active) | -9% | 99% (active) | 99.5% (active) | -5% | 99% (active) | 99.5% (active) | -9% | 99% (active) | 99.5% (active)
14 | CCCCCCCCCCCCCC1=NCC(C)(C)N1 | 83% (active) | 100% (active) | 99.2% (active) | 85% (active) | 100% (active) | 97.3% (active) | 91% (active) | 100% (active) | 99.7% (active) | 66% | 99% (active) | 97.8% (active) | 89% (active) | 100% (active) | 99.7% (active) | 82% (active) | 100% (active) | 99.5% (active)
15 | CC[C@@H](C(=O)[C@@H](C)[C@@H](O)[C@H](C)CCc1ccc(C)c(O)c1C(=O)O)[C@H]1O[C@](CC)([C@H]2CC[C@](O)(CC)[C@H](C)O2)C[C@@H]1C | 36% | 97% (active) | 89.7% (active) | 48% | 98% (active) | 92% (active) | 38% | 98% (active) | 91% (active) | 71% (active) | 99% (active) | 87.8% (active) | 65% | 98% (active) | 88.9% (active) | 35% | 98% (active) | 89.3% (active)
16 | Nc1nc(-c2cc3cc(Cl)ccc3o2)cs1 | 47% | 75% (active) | 1.1% | 34% | 61% | -6.7% | 39% | 75% (active) | 24.4% | 35% | 50% | 15.8% | 46% | 71% (active) | 43.7% | 51% | 79% (active) | -4.25%
17 | CC(C)=CC[P+](CCCCCC[P+](CC=C(C)C)(c1ccccc1)c1ccccc1)(c1ccccc1)c1ccccc1 | -4% | 9% | 31.6% | -1% | 9% | 40.8% | -3% | 27% | 59.5% | -5% | 16% | 4.75% | -3% | 15% | 48.3% | -1% | 27% | 89.2% (active)
18 | O=[N+]([O-])c1ccc(SCc2ccccc2)c2nonc12 | 13% | 63% | 86.8% (active) | 12% | 99% (active) | 89.5% (active) | 14% | 87% (active) | 88% (active) | 13% | 77% (active) | 88.9% (active) | 11% | 97% (active) | 88.7% (active) | 22% | 81% (active) | 86% (active)
